Experimental data as given in PubChem BioAssay (NCI).
This is part of a sample that, as a whole, favours compounds with a hit. Of some 79,000 tested, about 15% had one in any assay. A number with no mark means an inactive call. Activity calls are given as the source filed them. No stated cut-off is given here; in the data, active means growth inhibition above about 70%; inactive means the rest.

How the values were obtained:
[1] = NCI Yeast Anticancer Drug Screen. Data for the rad50 strain (AID 155);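 further: 0% = growth of vehicle-only cultures of the same strain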; details: S. cerevisiae rad50 strain growth inhibition, hits give high values
In short: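 Growth of the mutant yeast was measured after compound exposure and referenced to vehicle-treated cultures.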

[2] = NCI Yeast Anticancer Drug Screen. Data for the mec2-1 strain (AID 157); details: S. cerevisiae mec2-1 strain, hits give high values
In short: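 Test agents were screened against the mec2-1 yeast strain, with defined DNA repair or cell cycle alteration. Growth was scored as inhibition against vehicle-only controls.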

[3] = NCI Yeast Anticancer Drug Screen. Data for the sgs1 mgt1 strain (AID 161);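 further: 0% = growth of cultures given vehicle only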; details: S. cerevisiae sgs1 mgt1 strain, hits give high values
In short: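 Genetically altered yeast, compound exposure, growth inhibition relative to vehicle.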

[4] = NCI Yeast Anticancer Drug Screen. Data for the cln2 rad14 strain (AID 165);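 further: 0% = growth equal to vehicle treated cultures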; details: S. cerevisiae cln2 rad14 strain, hits give high values
In short: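 Growth of compound-exposed yeast (cln2 rad14 genotype) measured and expressed as inhibition relative to vehicle.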

[5] = NCI Yeast Anticancer Drug Screen. Data for the bub3 strain (AID 167); details: S. cerevisiae bub3 mutant strain, hits give high values
In short: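 Whole-cell yeast assay. The mutant strain was incubated with compounds, and growth inhibition was determined by comparison with vehicle-treated cells.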

[6] = NCI Yeast Anticancer Drug Screen. Data for the mlh1 rad18 strain (AID 175); details: S. cerevisiae mlh1 rad18 strain growth inhibition, hits give high values
In short: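 In this whole-cell yeast screen, a strain with altered DNA damage repair is challenged with compound, and its growth is measured against matched vehicle-treated controls.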

[7] = at 5.0 µM (retest, dose inferred, filed as 0.5)
[8] = at 50.0 µM (retest, dose inferred, filed as 5.0)

Compound | growth inhibition [1, 7] | growth inhibition [1, 8] | growth inhibition ([1]; at 50.0 µM) | growth inhibition [2, 7] | growth inhibition [2, 8] | growth inhibition ([2]; at 50.0 µM) | growth inhibition [3, 7] | growth inhibition [3, 8] | growth inhibition ([3]; at 50.0 µM) | growth inhibition [4, 7] | growth inhibition [4, 8] | growth inhibition ([4]; at 50.0 µM) | growth inhibition [5, 7] | growth inhibition [5, 8] | growth inhibition ([5]; at 50.0 µM) | growth inhibition [6, 7] | growth inhibition [6, 8] | growth inhibition ([6]; at 50.0 µM)
Fc1ccc(CN2COc3c(cc(Cl)c4cccnc34)C2)cc1 | 9% | 97% (active) | 99.2% (active) | 1% | 97% (active) | 99.6% (active) | 2% | 99% (active) | 99.6% (active) | -8% | 98% (active) | 99.3% (active) | -5% | 99% (active) | 99.5% (active) | 11% | 99% (active) | 99.5% (active)
CN(C)c1ccc(/C=C(\C#N)c2c(F)cccc2F)cc1 | 4% | -2% | 6.05% | 3% | 2% | -10.8% | 4% | 1% | 17.9% | 3% | -3% | 41.8% | 3% | -2% | 13.3% | 1% | -1% | 0.45%
C=CCOc1ccc2c(c1)CC=C1[C@@H]2CC[C@]2(C)C(=N\O)/C(=N/O)C[C@@H]12 | 10% | 95% (active) | 98.8% (active) | -7% | 99% (active) | 99.1% (active) | -9% | 99% (active) | 99% (active) | -2% | 99% (active) | 98.1% (active) | 1% | 99% (active) | 98.8% (active) | 45% | 99% (active) | 99% (active)
C[CH2][Sn]([CH2]C)([O]C(=O)c1c(F)cccc1F)[O][Sn]([CH2]C)([CH2]C)[O]C(=O)c1c(F)cccc1F | 40% | 89% (active) | 81.3% (active) | 34% | 95% (active) | 81.8% (active) | 36% | 95% (active) | 83.2% (active) | 28% | 84% (active) | 72.4% (active) | 45% | 72% (active) | 78.5% (active) | 44% | 93% (active) | 78.2% (active)
CCOC(=O)C(CO)c1nc2c([nH]c1=O)c(=O)n(C)c(=O)n2C (stereo not given) | 5% | 18% | 29.9% | 14% | 17% | 43.5% | 33% | 60% | 50.5% | -4% | 5% | -2.95% | 6% | 39% | 52.9% | 17% | 18% | 83.5% (active)
O=C1C2=Cc3ccccc3CCN2c2ccccc21 | 4% | 4% | 88.3% (active) | -6% | -6% | 90.7% (active) | 1% | 1% | 89.8% (active) | -8% | -8% | 86.2% (active) | 2% | 2% | 89.8% (active) | 2% | 2% | 83.1% (active)
CCCCCCC(O)C(CO)CCCCC (stereo not given) | 0% | 97% (active) | 98% (active) | -2% | 96% (active) | 98% (active) | 1% | 62% | 45.5% | 5% | 97% (active) | 98.8% (active) | 0% | 97% (active) | 98.2% (active) | -2% | 92% (active) | 98.5% (active)
C=Cc1ccc(B2NCCO2)cc1 | -2% | 99% (active) | 99.7% (active) | 7% | 97% (active) | 99.5% (active) | -8% | 99% (active) | 99.6% (active) | 0% | 74% (active) | 92.5% (active) | 8% | 59% | 99.5% (active) | 10% | 99% (active) | 99.2% (active)
O=[N+]([O-])OC1CCCC(O[N+](=O)[O-])c2c1n([O-])c1ccccc1[n+]2=O (stereo not given) | 53% | 91% (active) | 89.3% (active) | 40% | 86% (active) | 21.2% | 58% | 94% (active) | 82.5% (active) | 39% | 84% (active) | 47.1% | 19% | 73% (active) | 17.5% | 53% | 94% (active) | 84% (active)
C=C1CC(Cn2ccc(=O)[nH]c2=O)(c2ccc(Cl)cc2)OC1=O (stereo not given) | 11% | 64% | 47.9% | -4% | 85% (active) | 49.8% | -22% | 80% (active) | 70% (active) | 27% | 35% | 39.5% | 6% | 87% (active) | 65.8% | 19% | 81% (active) | 74.1% (active)
[NH-]c1ccccc1[S-].[NH-]c1ccccc1[S-].[Zn] | 0% | 99% (active) | 99.3% (active) | 11% | 100% (active) | 99.6% (active) | 18% | 100% (active) | 102% (active) | 7% | 98% (active) | 96.3% (active) | 14% | 99% (active) | 99.4% (active) | 19% | 99% (active) | 99.2% (active)
CC(C)(C)CC(C)(C)c1ccc(O)c(O)c1 | 96% (active) | 99% (active) | 93.3% (active) | 100% (active) | 99% (active) | 94.2% (active) | 98% (active) | 99% (active) | 94.5% (active) | 55% | 99% (active) | 92.3% (active) | 86% (active) | 98% (active) | 93.3% (active) | 100% (active) | 99% (active) | 93.2% (active)
CSC(SC)=C(C#N)C(=O)Nc1ccc(C)cc1 | 25% | 47% | 40.5% | 10% | 53% | 77.3% (active) | 37% | 55% | 73.4% (active) | 36% | 37% | 29.3% | 50% | 53% | 89.7% (active) | 8% | 8% | 83.8% (active)
Oc1c(I)cc(Cl)c2cccnc12 | 64% | 96% (active) | 97.2% (active) | 63% | 97% (active) | 98.3% (active) | 46% | 97% (active) | 97.8% (active) | 72% (active) | 98% (active) | 96.8% (active) | 39% | 96% (active) | 98.8% (active) | 74% (active) | 95% (active) | 98% (active)
c1ccc2c(c1)Nc1ccccc1[P+]21c2ccccc2Nc2ccccc21 | 98% (active) | 99% (active) | 82.8% (active) | 99% (active) | 99% (active) | 98.8% (active) | 99% (active) | 99% (active) | 59.4% | 99% (active) | 99% (active) | 84.3% (active) | 99% (active) | 99% (active) | 98.7% (active) | 99% (active) | 99% (active) | 98.6% (active)
COc1cc(/C=C(\C#N)c2ccc([N+](=O)[O-])cc2)ccc1O | -13% | 1% | 75.4% (active) | -23% | -3% | 51.2% | -16% | -4% | 74% (active) | -5% | 33% | 66.5% | -20% | 50% | 81.7% (active) | -35% | 57% | 64.2%
CCCCCCCCCCCCCCCCC1CCc2ccccc21 (stereo not given) | 4% | 4% | 56.8% | -2% | -6% | 64.3% | 11% | 13% | 79.4% (active) | 23% | 28% | 89.8% (active) | 38% | 39% | 75.8% (active) | -2% | 11% | 86% (active)
O=C(O)C(CS)Nc1c2ccccc2nc2ccccc12 (stereo not given) | 17% | 88% (active) | 88.6% (active) | 10% | 64% | 39.5% | 11% | 76% (active) | 65% | 17% | 47% | 68.5% | -5% | 71% (active) | 37.5% | 16% | 81% (active) | 91.2% (active)
Cc1c(NC(=O)C(=O)N=NC(=O)c2ccncc2)c(O)c2ccccc2c1O | -15% | 91% (active) | 91% (active) | -31% | 90% (active) | 93.5% (active) | -5% | 69% | 91.9% (active) | -24% | 82% (active) | 90.4% (active) | 1% | 96% (active) | 91% (active) | -6% | 93% (active) | 91.3% (active)
CN(C)c1ccc2c(c1)Cc1cc(NC(=O)/C=C/C(=O)O)ccc1-2 | -31% | -21% | -6.7% | -10% | -19% | -2.05% | -13% | 12% | -8.55% | -5% | 6% | -5.6% | 2% | -3% | -10.7% | -2% | 7% | -4.7%
